Assay outcomes: PubChem BioAssay, Buhrlage Lab, Dana-Farber Cancer Institute and Novartis Institutes for BioMedical Research (Cambridge, Mass)
USP10 inh – human USP10 deubiquitinase inhibition; 47,000 tested, 1.1% active; purified USP10, Ub-rhodamine fluorescence, 60 min; Q14694; inhibition, % at 20 µM; AID 1645856
USP8 inh – inhibitors of human USP8 deubiquitinase. P40818. purified USP8, Ub-rhodamine cleavage fluorescence, 30 min. inhibition, % at 20 µM. 47,000 tested, 4.2% active. AID 1645853
OTUD3 block – inhibitors of human OTUD3 deubiquitinase; Q5T2D3; purified OTUD3, Ub-rhodamine fluorescence, 2 h; inhibition, % at 25 µM; 47,000 tested, 0.7% active; AID 1645858
USP17 inh – human USP17-like deubiquitinase inhibition; A8MUK1; purified USP17, Ub-rhodamine cleavage fluorescence, 3 h; inhibition, % at 50 µM; 47,000 tested, 6.5% active; AID 1645855
UCHL1 block – inhibitors of human UCHL1 deubiquitinase. purified UCHL1, Ub-rhodamine cleavage fluorescence. inhibition, % at 20 µM. 47,000 tested, 0.2% active
USP7 block – blocks human USP7 ubiquitin-rhodamine cleavage. AID 1645854. Q93009. purified USP7, Ub-rhodamine cleavage fluorescence. 47,000 tested, 0.3% active. inhibition, % at 20 µM
* hit, by the source's call; . = no result shown. This is a sample that favours compounds with a hit; in the whole collection about 9.2% have one here. Cut-off read from the data, not from the text of the source: active = inhibition above about 30%; inactive = the rest.

SMILES | USP10 inh | USP8 inh | OTUD3 block | USP17 inh | UCHL1 block | USP7 block
Cc1sc(NC(=O)CN2CCCCCC2)nc1-c1ccc2c(c1)CCN2C(=O)C1CCCCC1 | -2 | 18 | 9 | . | 5 | -12
COc1cc(O)c2c(c1)C(=O)c1cc3c(c(O)c1C2=O)C(OC1OC(C)C(OC)C(O)C1OC)C(OC)C(C)(O)C3=O (configuration not stated) | -4 | -326 | -149 | -160 | -149 | -141
O=C(Nc1ccc(S(=O)(=O)N2CCCCC2)cc1)c1ccccn1 | 2 | 1 | 4 | 75* | 3 | 11
Cc1nc(C2CN(Cc3ccc4c(c3)OCCO4)CCO2)cc(=O)[nH]1 (configuration not stated) | 1 | 4 | 11 | 8 | -1 | -1
Cc1nc(N2CCN(c3ccc(Cl)cc3)CC2)c2oc3ccccc3c2n1 | 18 | 63* | 21 | 25 | 2 | 12
CC(NC(=O)c1ccc(-c2ccccc2Cl)o1)C1CC1 (configuration not stated) | 4 | 0 | 5 | 10 | 0 | 3
COCCn1c(SCC(=O)Nc2cccc3ccccc23)nc2ccccc21 | -5 | -3 | -9 | -1 | 0 | -10
O=C(COC(=O)c1n[nH]c2ccccc12)Nc1ccc(N2CCCCC2)cc1 | 4 | 5 | -7 | 59* | 0 | 11
COC(=O)c1ccccc1NC(=O)Cn1c(=O)n(Cc2ccc(C(=O)NCc3ccco3)cc2)c(=O)c2ccccc21 | 32* | 39* | 6 | 16 | 10 | 14
O=C(CCc1nc(-c2cccnc2)no1)N1CCc2ccccc2C1 | -4 | -7 | -2 | -7 | -4 | -1
CC(=O)Nc1onc(C)c1-c1ccc(C)c(S(=O)(=O)N2CCC3(CC2)OCCO3)c1 | 3 | 24 | 20 | 2 | 3 | 3
COc1ccc(CNC(=O)CCn2c(=O)c3sccc3n(Cc3cccc([N+](=O)[O-])c3)c2=O)cc1 | 2 | -29 | 14 | 11 | -1 | 0
O=C(NCc1cccnc1)c1cn(-c2ccccc2Cl)nn1 | 4 | -9 | 0 | -20 | -3 | 2
Cn1nc(-c2ccccc2)c(CO)c1Sc1cccc(C(F)(F)F)c1 | 6 | 6 | 15 | 20 | 10 | -12
Cc1ccc(NC(=O)c2cnc3ccccc3n2)cc1Cl | -2 | 65* | -30 | 2 | 0 | -2
COc1ccccc1NC(=O)c1cc(Br)cc(Cc2ccccc2)c1O | 17 | 49* | 16 | 25 | 5 | -31
COc1ccc(S(=O)(=O)Nc2ccc(Cc3ccncc3)cc2)c2ccccc12 | 4 | 43* | 2 | 7 | 2 | 8
CCc1ccc(OCc2nnc(SCC(=O)Nc3ccccc3OC)n2Cc2ccccc2)cc1 | 13 | 18 | 15 | 52* | 10 | 6
COc1cc(OC)c(NC(C)C(=O)Nc2ccc3c(c2)OCO3)cc1Cl (configuration not stated) | -4 | 37* | 4 | 18 | 3 | -1
Cc1ccc(-n2cc(C(=O)NCCCc3ccccc3)nn2)cc1 | 24 | 78* | 16 | 28 | 7 | 25
CCCc1cc(C2CCCN2C(=O)c2cc(-c3ccco3)on2)no1 (configuration not stated) | -8 | -10 | 14 | 47* | 3 | 0
Cc1cc(S(=O)(=O)N2CCC(C3(C)NC(=O)NC3=O)CC2)ccc1F (configuration not stated) | 15 | 53* | 13 | 4 | 2 | 8
Cc1cccc(NC(=O)CSCC(=O)Nc2cccc3ccccc23)c1 | 6 | 0 | -5 | 24 | 1 | -10
O=C(CNCc1cccc(Cl)c1)N1CCc2ccccc2C1 | -1 | 72* | 3 | 46* | 3 | -8
c1ccc(-c2noc(-c3cc(-c4ccncc4)nc4ccccc34)n2)nc1 | -2 | -7 | -1 | 53* | 1 | 1
SMILES | USP10 inh | USP8 inh | OTUD3 block | USP17 inh | UCHL1 block | USP7 block
Cc1sc(NC(=O)CNc2ccccc2)nc1-c1ccc2c(c1)CCN2C(=O)C1CCCCC1 | 14 | 63* | -2 | 47* | 10 | -31
O=C(Cn1c(=O)n(CC2CCC(C(=O)NCCc3ccccc3)CC2)c(=O)c2ccccc21)NCc1ccco1 (configuration not stated) | 29 | 4 | -1 | -12 | -2 | -1
COc1ccc(Cl)cc1-n1nnc(C(=O)N2CCc3ccccc3C2)c1C | 6 | 12 | 15 | . | 6 | 1
CC(C)CN1C[C@H]2C[C@H](C(=O)NC3CCC3)[C@@H](C1)O2 | 0 | 4 | -7 | -22 | 0 | 0
COC(=O)c1ccc(CNC(=O)c2ccc3c(c2)OCCO3)cc1 | -2 | 3 | -1 | 14 | -3 | 0
CCC(=O)NNC(=O)c1c(O)c2ccccc2n(CC)c1=O | 2 | 51* | -1 | 9 | -2 | -3
O=C(c1cnc(-c2ccccc2)nc1-c1ccccc1)N1CCN(c2cccc(C(F)(F)F)c2)CC1 | 4 | -9 | 1 | -6 | 7 | 11
O=C(COC(=O)c1ccc2c(c1)OCO2)Nc1ccc2[nH]c(=O)[nH]c2c1 | 19 | 6 | 24 | 42* | 3 | 10
O=[N+]([O-])c1cccc(-c2nnc(-c3ccccn3)o2)c1 | 1 | -116 | 0 | -9 | -1 | -7
Cc1ccc(NC(=O)c2cc(-c3ccccn3)nc3ccc(C)cc23)cc1 | -2 | -12 | -20 | -2 | -5 | 3
O=C(Nc1ccc2c(c1)OCO2)c1cncc(NS(=O)(=O)c2ccccc2)c1 | 0 | 70* | -3 | 16 | 21 | -33
O=C(COc1ccc(Cl)cc1)NCc1nnc(SCC(=O)N2CCN(c3ccccc3)CC2)o1 | 0 | 15 | 8 | 41* | 4 | 8
Cc1ccc(NC(=O)CC2C(=O)Nc3nc(-c4ccccc4)nn32)cc1 (configuration not stated) | 5 | 3 | 13 | 45* | 4 | 5
c1ccc(CNc2nn3c(-c4ccncc4)cnc3s2)cc1 | 4 | -3 | 5 | 51* | 2 | 6
O=C(O)[C@H](NC(=O)[C@H](Cc1c[nH]c2ccccc12)n1c(=O)[nH]c2ccccc2c1=O)c1ccc(O)cc1 | 5 | -38 | 4 | -1 | 3 | 4
CC1Cc2ccccc2N1C(=O)CSc1nnc(-c2ccccc2Cl)n1Cc1ccccc1 (configuration not stated) | 12 | 8 | 10 | 25 | 8 | 3
CC(C)CCn1c(=O)c2ccccc2n2c(CCC(=O)NCc3ccccc3Cl)nnc12 | -7 | 19 | 0 | -1 | -1 | -62
Cc1ccc(C(=O)C(C)OC(=O)c2cc3ccccc3oc2=O)cc1 (configuration not stated) | 4 | -1 | 2 | 47* | 0 | 0
COc1ccc(CNC(=O)c2nnc(C(=O)Nc3ccc(F)cc3)s2)cc1 | 17 | 21 | 3 | 8 | 2 | 9
